# Columns and labels:
# Assay in all cases: DAPPL (digital affinity profiling via proximity ligation, sequencing); 10 mM Tris-HCl pH 7.5, 50 mM NaCl, 1 mM DTT, 4% glycerol, room temperature, 30 min; GST-TFs on glutathione beads, 16-mer random dsDNA library, 0.1% formaldehyde crosslink after washing; high values mean tight binding
# Settings in all cases: protein: recombinant; tags: N-terminal GST; dsDNA, one strand shown
# [1] = target: T1, FLI1 (Homo sapiens, UniProt Q01543 1-452)
# T1 sequence: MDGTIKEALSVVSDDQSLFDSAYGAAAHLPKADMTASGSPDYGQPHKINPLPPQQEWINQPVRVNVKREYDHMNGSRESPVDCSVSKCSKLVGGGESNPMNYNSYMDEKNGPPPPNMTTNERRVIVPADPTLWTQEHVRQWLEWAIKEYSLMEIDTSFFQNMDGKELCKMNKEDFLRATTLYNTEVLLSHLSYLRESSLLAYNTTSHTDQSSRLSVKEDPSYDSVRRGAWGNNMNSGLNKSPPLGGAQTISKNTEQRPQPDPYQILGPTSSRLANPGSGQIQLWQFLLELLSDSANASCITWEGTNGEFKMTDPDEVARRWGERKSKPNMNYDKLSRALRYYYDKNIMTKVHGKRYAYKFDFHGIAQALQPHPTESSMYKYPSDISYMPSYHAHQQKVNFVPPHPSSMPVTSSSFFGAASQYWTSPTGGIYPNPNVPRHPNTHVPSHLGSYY
# How it was run: (§1)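 GST fusions of human transcription factors were expressed in yeast and captured with glutathione beads. Once given DNA barcodes and pooled alongside a tag-only sample, they were incubated for 30 min at room temperature with 200 nmole of a random double-stranded 16-mer DNA library in Tris/NaCl/DTT/glycerol buffer, then washed, crosslinked (0.1% formaldehyde), proximity-ligated, PCR-amplified and sequenced on an Illumina NextSeq500. The binding signal of each hexamer is its read frequency for a factor divided by its frequency for the tag-only sample.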
# [2] = target: T2, ELK1 (Homo sapiens, UniProt P19419 1-428)
# T2 sequence: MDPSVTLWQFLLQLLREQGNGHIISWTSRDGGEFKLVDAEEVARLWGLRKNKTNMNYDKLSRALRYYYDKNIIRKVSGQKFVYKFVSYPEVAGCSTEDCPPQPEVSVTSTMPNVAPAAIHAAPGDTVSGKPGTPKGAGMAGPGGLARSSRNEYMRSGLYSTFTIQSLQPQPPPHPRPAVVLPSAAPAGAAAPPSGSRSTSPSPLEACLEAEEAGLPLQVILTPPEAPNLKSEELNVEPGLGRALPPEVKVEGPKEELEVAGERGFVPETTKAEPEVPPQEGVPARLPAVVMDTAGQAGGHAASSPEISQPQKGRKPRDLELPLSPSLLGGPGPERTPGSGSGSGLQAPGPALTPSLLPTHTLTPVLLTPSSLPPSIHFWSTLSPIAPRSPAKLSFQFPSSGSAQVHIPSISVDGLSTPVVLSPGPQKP
# How it was run: as §1
# [3] = target: T3, GABPA (Homo sapiens, UniProt Q06546 1-454)
# T3 sequence: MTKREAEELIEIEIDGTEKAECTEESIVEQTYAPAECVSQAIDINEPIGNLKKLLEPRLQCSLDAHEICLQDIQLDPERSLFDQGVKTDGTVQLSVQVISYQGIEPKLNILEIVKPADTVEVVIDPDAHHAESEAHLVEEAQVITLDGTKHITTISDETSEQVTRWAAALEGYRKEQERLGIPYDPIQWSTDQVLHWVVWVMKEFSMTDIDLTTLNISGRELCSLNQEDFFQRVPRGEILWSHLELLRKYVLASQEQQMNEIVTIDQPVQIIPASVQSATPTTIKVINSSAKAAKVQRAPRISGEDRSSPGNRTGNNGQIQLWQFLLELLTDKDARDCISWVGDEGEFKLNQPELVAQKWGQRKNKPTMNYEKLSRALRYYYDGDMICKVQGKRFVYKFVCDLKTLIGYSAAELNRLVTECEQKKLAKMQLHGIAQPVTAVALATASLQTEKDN
# How it was run: as §1
# [4] = target: T4, ERG (Homo sapiens, UniProt P11308 1-479)
# T4 sequence: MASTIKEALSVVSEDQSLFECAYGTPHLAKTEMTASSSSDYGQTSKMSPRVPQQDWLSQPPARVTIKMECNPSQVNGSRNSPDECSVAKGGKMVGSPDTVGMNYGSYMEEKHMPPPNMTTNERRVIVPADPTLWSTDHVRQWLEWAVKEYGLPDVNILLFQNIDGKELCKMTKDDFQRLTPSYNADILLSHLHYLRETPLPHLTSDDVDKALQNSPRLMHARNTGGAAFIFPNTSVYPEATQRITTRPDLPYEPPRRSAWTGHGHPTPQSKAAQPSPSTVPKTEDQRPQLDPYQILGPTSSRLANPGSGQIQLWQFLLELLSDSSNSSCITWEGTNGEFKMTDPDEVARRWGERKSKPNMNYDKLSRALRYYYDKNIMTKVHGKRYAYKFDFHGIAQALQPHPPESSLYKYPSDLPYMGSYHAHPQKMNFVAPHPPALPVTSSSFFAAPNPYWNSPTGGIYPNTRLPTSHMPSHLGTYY
# How it was run: as §1
# [5] = target: ELF1 (Homo sapiens, UniProt P32519 1-619)
# How it was run: as §1
# [6] = target: T5, EHF (Homo sapiens, UniProt Q9NZC4 1-300)
# T5 sequence: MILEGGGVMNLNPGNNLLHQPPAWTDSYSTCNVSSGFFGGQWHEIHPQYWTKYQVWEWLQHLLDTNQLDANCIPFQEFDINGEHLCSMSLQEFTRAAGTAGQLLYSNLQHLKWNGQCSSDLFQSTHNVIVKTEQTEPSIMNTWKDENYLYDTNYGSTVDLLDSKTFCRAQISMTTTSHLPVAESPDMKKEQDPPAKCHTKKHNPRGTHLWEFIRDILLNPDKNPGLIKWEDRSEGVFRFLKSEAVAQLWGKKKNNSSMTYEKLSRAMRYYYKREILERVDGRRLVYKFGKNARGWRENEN
# How it was run: as §1
# [7] = target: SPI1 (Homo sapiens, UniProt P17947 1-270)
# How it was run: as §1
# [8] = target: SPIB (Homo sapiens, UniProt Q01892 1-262)
# How it was run: as §1
# [9] = target: T6, ELK3 (Homo sapiens, UniProt P41970 1-407)
# T6 sequence: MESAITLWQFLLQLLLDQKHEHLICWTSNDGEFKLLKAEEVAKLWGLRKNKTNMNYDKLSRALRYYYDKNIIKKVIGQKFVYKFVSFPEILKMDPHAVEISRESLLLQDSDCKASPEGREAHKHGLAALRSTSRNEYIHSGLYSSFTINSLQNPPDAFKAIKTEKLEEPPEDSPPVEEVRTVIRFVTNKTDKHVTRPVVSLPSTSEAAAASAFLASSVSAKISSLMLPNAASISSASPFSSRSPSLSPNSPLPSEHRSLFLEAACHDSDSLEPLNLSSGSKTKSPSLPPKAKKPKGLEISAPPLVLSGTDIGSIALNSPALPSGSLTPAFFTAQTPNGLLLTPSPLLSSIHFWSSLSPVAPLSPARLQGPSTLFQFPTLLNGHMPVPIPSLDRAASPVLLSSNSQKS
# How it was run: as §1
# ELF1, sequence (P32519 whole entry): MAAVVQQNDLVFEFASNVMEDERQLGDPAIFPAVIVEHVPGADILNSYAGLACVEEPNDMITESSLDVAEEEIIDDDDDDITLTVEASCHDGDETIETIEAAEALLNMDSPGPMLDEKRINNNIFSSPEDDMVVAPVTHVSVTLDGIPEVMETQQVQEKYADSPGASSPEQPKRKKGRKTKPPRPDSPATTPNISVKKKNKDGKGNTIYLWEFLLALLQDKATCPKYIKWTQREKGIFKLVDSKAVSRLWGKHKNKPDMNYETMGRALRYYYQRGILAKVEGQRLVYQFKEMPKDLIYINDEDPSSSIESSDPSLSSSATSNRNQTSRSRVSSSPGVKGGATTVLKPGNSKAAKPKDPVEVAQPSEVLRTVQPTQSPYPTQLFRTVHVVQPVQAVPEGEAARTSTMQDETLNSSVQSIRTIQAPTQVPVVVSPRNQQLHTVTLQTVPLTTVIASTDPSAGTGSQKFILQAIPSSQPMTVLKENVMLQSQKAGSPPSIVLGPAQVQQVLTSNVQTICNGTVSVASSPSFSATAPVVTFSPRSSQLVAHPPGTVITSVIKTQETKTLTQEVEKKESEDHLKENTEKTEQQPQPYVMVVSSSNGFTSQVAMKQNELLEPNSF
# SPIB, sequence (Q01892 whole entry): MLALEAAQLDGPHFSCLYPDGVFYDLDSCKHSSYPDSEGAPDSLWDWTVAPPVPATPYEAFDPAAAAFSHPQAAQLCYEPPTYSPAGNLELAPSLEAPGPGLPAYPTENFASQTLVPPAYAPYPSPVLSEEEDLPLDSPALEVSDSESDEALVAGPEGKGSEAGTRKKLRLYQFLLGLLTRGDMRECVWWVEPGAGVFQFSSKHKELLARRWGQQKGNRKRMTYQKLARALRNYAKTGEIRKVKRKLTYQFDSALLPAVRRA
sequence,measurement,setting,value
CACATA,binding signal,[1],"1.14 fold enrichment (6-mer frequency, TF over GST control)"
same,binding signal,[2],"1.14 fold enrichment (6-mer frequency, TF over GST control)"
same,binding signal,[3],"1.11 fold enrichment (6-mer frequency, TF over GST control)"
same,binding signal,[4],"1.14 fold enrichment (6-mer frequency, TF over GST control)"
same,binding signal,[5],"1.18 fold enrichment (6-mer frequency, TF over GST control)"
same,binding signal,[6],"1.13 fold enrichment (6-mer frequency, TF over GST control)"
same,binding signal,[7],"1.11 fold enrichment (6-mer frequency, TF over GST control)"
same,binding signal,[8],"1.06 fold enrichment (6-mer frequency, TF over GST control)"
same,binding signal,[9],"1.17 fold enrichment (6-mer frequency, TF over GST control)"
TGCCTT,binding signal,[1],"1.29 fold enrichment (6-mer frequency, TF over GST control)"
same,binding signal,[2],"1.38 fold enrichment (6-mer frequency, TF over GST control)"
same,binding signal,[3],"1.54 fold enrichment (6-mer frequency, TF over GST control)"
same,binding signal,[4],"1.35 fold enrichment (6-mer frequency, TF over GST control)"
same,binding signal,[5],"1.33 fold enrichment (6-mer frequency, TF over GST control)"
same,binding signal,[6],"1.3 fold enrichment (6-mer frequency, TF over GST control)"
same,binding signal,[7],"1.44 fold enrichment (6-mer frequency, TF over GST control)"
same,binding signal,[8],"1.35 fold enrichment (6-mer frequency, TF over GST control)"
same,binding signal,[9],"1.24 fold enrichment (6-mer frequency, TF over GST control)"
TCCGTC,binding signal,[1],"1.24 fold enrichment (6-mer frequency, TF over GST control)"
same,binding signal,[2],"1.43 fold enrichment (6-mer frequency, TF over GST control)"
same,binding signal,[3],"1.29 fold enrichment (6-mer frequency, TF over GST control)"
same,binding signal,[4],"1.49 fold enrichment (6-mer frequency, TF over GST control)"
same,binding signal,[5],"1.36 fold enrichment (6-mer frequency, TF over GST control)"
same,binding signal,[6],"1.41 fold enrichment (6-mer frequency, TF over GST control)"
same,binding signal,[7],"1.28 fold enrichment (6-mer frequency, TF over GST control)"
same,binding signal,[8],"1.56 fold enrichment (6-mer frequency, TF over GST control)"
same,binding signal,[9],"1.47 fold enrichment (6-mer frequency, TF over GST control)"
TATGGT,binding signal,[1],"1.38 fold enrichment (6-mer frequency, TF over GST control)"
same,binding signal,[2],"1.3 fold enrichment (6-mer frequency, TF over GST control)"
same,binding signal,[3],"1.32 fold enrichment (6-mer frequency, TF over GST control)"
same,binding signal,[4],"1.22 fold enrichment (6-mer frequency, TF over GST control)"
same,binding signal,[5],"1.37 fold enrichment (6-mer frequency, TF over GST control)"
same,binding signal,[6],"1.39 fold enrichment (6-mer frequency, TF over GST control)"
same,binding signal,[7],"1.28 fold enrichment (6-mer frequency, TF over GST control)"
same,binding signal,[8],"1.3 fold enrichment (6-mer frequency, TF over GST control)"
same,binding signal,[9],"1.17 fold enrichment (6-mer frequency, TF over GST control)"
ACTTGG,binding signal,[1],"1.34 fold enrichment (6-mer frequency, TF over GST control)"
same,binding signal,[2],"1.19 fold enrichment (6-mer frequency, TF over GST control)"
same,binding signal,[3],"1.15 fold enrichment (6-mer frequency, TF over GST control)"
same,binding signal,[4],"1.16 fold enrichment (6-mer frequency, TF over GST control)"
same,binding signal,[5],"1.34 fold enrichment (6-mer frequency, TF over GST control)"
same,binding signal,[6],"1.1 fold enrichment (6-mer frequency, TF over GST control)"
same,binding signal,[7],"1.21 fold enrichment (6-mer frequency, TF over GST control)"
same,binding signal,[8],"1.25 fold enrichment (6-mer frequency, TF over GST control)"
same,binding signal,[9],"1.29 fold enrichment (6-mer frequency, TF over GST control)"
CTGCCA,binding signal,[1],"1.18 fold enrichment (6-mer frequency, TF over GST control)"
same,binding signal,[2],"1.17 fold enrichment (6-mer frequency, TF over GST control)"
same,binding signal,[3],"1.24 fold enrichment (6-mer frequency, TF over GST control)"
same,binding signal,[4],"1.23 fold enrichment (6-mer frequency, TF over GST control)"
same,binding signal,[5],"1.23 fold enrichment (6-mer frequency, TF over GST control)"
same,binding signal,[6],"1.18 fold enrichment (6-mer frequency, TF over GST control)"
same,binding signal,[7],"1.24 fold enrichment (6-mer frequency, TF over GST control)"
same,binding signal,[8],"1.28 fold enrichment (6-mer frequency, TF over GST control)"
same,binding signal,[9],"1.08 fold enrichment (6-mer frequency, TF over GST control)"
TACTAA,binding signal,[1],"1.2 fold enrichment (6-mer frequency, TF over GST control)"
same,binding signal,[2],"1.23 fold enrichment (6-mer frequency, TF over GST control)"
same,binding signal,[3],"1.36 fold enrichment (6-mer frequency, TF over GST control)"
same,binding signal,[4],"1.29 fold enrichment (6-mer frequency, TF over GST control)"
same,binding signal,[5],"1.28 fold enrichment (6-mer frequency, TF over GST control)"
same,binding signal,[6],"1.3 fold enrichment (6-mer frequency, TF over GST control)"
same,binding signal,[7],"1.25 fold enrichment (6-mer frequency, TF over GST control)"
same,binding signal,[8],"1.23 fold enrichment (6-mer frequency, TF over GST control)"
same,binding signal,[9],"1.24 fold enrichment (6-mer frequency, TF over GST control)"
AATTTG,binding signal,[1],"1.35 fold enrichment (6-mer frequency, TF over GST control)"
same,binding signal,[2],"1.22 fold enrichment (6-mer frequency, TF over GST control)"
same,binding signal,[3],"1.33 fold enrichment (6-mer frequency, TF over GST control)"
same,binding signal,[4],"1.26 fold enrichment (6-mer frequency, TF over GST control)"
same,binding signal,[5],"1.26 fold enrichment (6-mer frequency, TF over GST control)"
same,binding signal,[6],"1.23 fold enrichment (6-mer frequency, TF over GST control)"
same,binding signal,[7],"1.33 fold enrichment (6-mer frequency, TF over GST control)"
same,binding signal,[8],"1.34 fold enrichment (6-mer frequency, TF over GST control)"
same,binding signal,[9],"1.12 fold enrichment (6-mer frequency, TF over GST control)"

# Reference: paper PMC7862700, “An all-to-all approach to the identification of sequence-specific readers for epigenetic DNA modifications on cytosine”
